# Measured values taken from ChEMBL document CHEMBL1157539, “Thousands of chemical starting points for antimalarial lead identification” (Nature, 2010).
# Legend:
# Format in all cases: functional
# [1] = test system: Plasmodium falciparum; assay: GSK_TCMDC: Inhibition of Plasmodium falciparum 3D7 in whole red blood cells, using parasite LDH activity as an index of growth. Test compounds present at 2uM
# [2] = test system: Plasmodium falciparum; assay: GSK_TCMDC: Inhibition of Plasmodium falciparum Dd2 in whole red blood cells, using parasite LDH activity as an index of growth. Test compounds present at 2uM
# [3] = test system: HepG2; assay: GSK_TCMDC: Percent inhibition of human HepG2 cell line. Test compounds present at 10uM.
Compound,Inhibition [1] [%],Inhibition [2] [%],Inhibition [3] [%]
COc1cc(OC)cc(C(=O)Nc2nc(-c3ccccn3)cs2)c1,97,72,47
Fc1ccc(CNc2ncc(-c3ccsc3)c(-c3nccs3)n2)cc1,94,77,7
O=C(/C=C/c1ccc(Cl)c(Cl)c1)NCC(CCCN1CCC(c2c[nH]c3ccccc23)CC1)c1ccccc1 (centres undefined),100,46,98
COc1ccc2nccc([C@@H](O)CN3CCC(NC/C=C/c4cccnc4)CC3)c2c1.CS(=O)(=O)O,100,19,0
CN(C(=O)NCCc1ccccc1)C1CCN(CCCCCNC(=O)/C=C/c2ccc(Cl)c(Cl)c2)CC1,93,11,43
CCCCCC(NCCCC)c1ccc(OCCOc2ccc(C(CCCCC)NCCCC)cc2)cc1.Cl (centres undefined),88,96,99
Cc1cccc2nc(-c3cccc(-c4ccc(NC(=O)c5cnn6cccnc56)cc4)c3)[nH]c12,100,73,99
CCN1CCN(c2cc(C)c3cc(NC(=O)C=Cc4cccc(OC)c4OC)ccc3n2)CC1,99,38,18
Clc1ncnc2ncn(Cc3cccc(Br)c3)c12,91,56,0
NC1CCN(c2nc(NCCc3ccc(O)cc3)nc(NCc3ccccc3-c3ccccc3)n2)CC1.O=C(O)C(F)(F)F,99,32,14
O=C(CCOc1ccccc1)NCC1CCCO1 (centres undefined),92,0,0
OC(Cn1ccnc1)(c1ccc(Cl)cc1Cl)C1CCCCC1 (centres undefined),98,58,7
CCCCNC(=N)c1ccc(OCCCCCOc2ccc(C(=N)NCCCC)cc2)cc1.Cl,99,99,19
Cc1ccc(C(NC(=O)Cc2ccccc2)c2ccc3cccnc3c2O)cc1 (centres undefined),94,77,47
CC[C@H](NC(=O)c1c(CCCN2CCN(c3ccccc3)CC2)c(-c2ccccc2)nc2cc(O)ccc12)c1ccccc1,96,97,12
CN1CCCC(CN2CCN(Cc3cccc(-c4ccc(-c5nc6ccccc6[nH]5)cc4)c3)CC2)C1.O=C(O)C(F)(F)F (centres undefined),100,100,73
CCCCCOc1ccc(C=NNc2nc(O)cc(-c3ccccc3)n2)cc1,88,86,0
Cc1cc(CNCCCCCCNCc2ccc(-c3ccccc3)cc2)ccc1O,98,0,90
COc1ccc2nccc([C@@H](O)CN3CCC(NC(=O)C(c4ccsc4)N4CCN(c5ccccc5)CC4)CC3)c2c1 (some centres undefined),95,17,24
CCCCOc1cc(OC)c2ccccc2c1CCNCCCCNCCc1c(OCCCC)cc(OC)c2ccccc12.CS(=O)(=O)O,82,82,100
Cc1cc(N)c2cc(NC(=O)/C=C/c3ccccc3)ccc2n1,100,68,20
CCCC(C)N(Cc1ccc(C(C)(C)C)cc1)C(=O)c1cccc(C#N)c1 (centres undefined),86,45,14
CCC[C@@H]([C@@H](CC1CCCCC1)C(=O)N[C@H](C(=O)Nc1ccccn1)[C@H](C)CC)N(O)C=O,96,87,24
CN(C)CCCNCc1cn(S(=O)(=O)c2ccccc2Cl)c2ccccc12.Cl,92,71,20
CCC1N=C(N)N=C(N)N1OCc1ccc(Cl)c(Cl)c1 (centres undefined),93,90,54
Cc1cc(Cl)ccc1OC(C)C(=O)N1CCc2ccccc21 (centres undefined),94,78,8
Cc1cc(C)c(C(=O)Nc2n[nH]c3nnc(-c4cccc(F)c4F)cc23)c(C)c1,90,0,0
Cl.Nc1c2c(nc3ccc(NC(=O)CCCCCCc4ccccc4)cc13)CCCC2,100,90,100
